High-throughput results as filed in PubChem.
An excerpt weighted towards active compounds, which were near 1.6% of everything screened.
KCNQ2 inh – inhibitors of rat KCNQ2 potassium channel; O88943; CHO-K1 KCNQ2, FluxOR thallium flux, 20 min; stronger effect = lower value; B-score at 10 µM; hit rate 1.1% among 310,000; AID 2156;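 active = fluorescence ratio B-score at most minus 3 library SDs, with starting brightness B-score within 2 library SDs, cut at about -5.5 in these data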
KCNQ2 pot – enhances the rat KCNQ2 potassium channel; AID 2239; O88943; B-score at 10 µM; hit rate 0.54% among 310,000; CHO-K1 KCNQ2, FluxOR thallium flux fluorescence; stronger effect = higher value;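 active = fluorescence ratio B-score at least 3 SD of library B-scores, with initial fluorescence B-score within 3 of them, cut at about 5.3 in these data; same plate scores as AID 2156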;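 note: B-score of peak minus minimum over baseline fluorescence ratio after K+ and Tl+ stimulus; positive B-score means potentiation of KCNQ2 with more thallium influx and brighter signal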
Kir21 confirm – confirmation of mouse Kir2.1 potassium channel inhibitors. Tl flux remaining, % of negative control (stronger effect = lower value), % at 10 µM. hit rate 41% among 2,300. Kir2.1-expressing cells, FluxOR thallium flux fluorescence; stronger effect = lower value. shares compounds with KCNQ2 pot;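 active = Primary-screen hit whose thallium flux fell at least 3 control SD below untreated wells in both duplicates, with normal baseline fluorescence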;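 note: 0% = blank wells without stimulus and 100% = stimulated no-compound controls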
Target sequence (P35561 whole entry, looked up): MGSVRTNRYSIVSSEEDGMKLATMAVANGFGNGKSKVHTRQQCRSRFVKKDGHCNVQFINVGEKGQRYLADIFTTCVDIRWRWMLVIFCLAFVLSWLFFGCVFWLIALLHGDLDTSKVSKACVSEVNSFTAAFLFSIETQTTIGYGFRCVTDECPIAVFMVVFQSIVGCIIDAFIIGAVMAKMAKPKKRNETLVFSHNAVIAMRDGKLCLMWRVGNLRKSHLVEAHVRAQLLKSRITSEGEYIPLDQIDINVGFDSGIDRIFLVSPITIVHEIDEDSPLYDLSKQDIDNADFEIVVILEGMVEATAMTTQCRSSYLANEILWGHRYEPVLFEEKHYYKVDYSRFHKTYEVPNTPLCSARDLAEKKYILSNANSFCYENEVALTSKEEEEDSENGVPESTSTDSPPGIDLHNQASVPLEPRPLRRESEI
HEK293 ctr – parental HEK293 activity in Kir2.1 inhibitor counter-screen; shares compounds with KCNQ2 pot; parental HEK293 cells, FluxOR thallium flux fluorescence; 0% = unstimulated blank wells; FluxOR signal as % of negative control (100 = no effect), % at 10 µM; hit rate 19% among 2,300;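 active = dye signal at least 3 control SD above or below untreated wells in both duplicates, raw fluorescence within 3, either direction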;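 note: percent is based on the flux ratio of peak minus minimum fluorescence over baseline F0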
CHO-K1 Tl ctr – parental CHO-K1 activity in KCNQ2 potentiator counter-screen; hit rate 43% among 1,200; shares compounds with KCNQ2 pot; parental CHO-K1 cells, FluxOR thallium flux fluorescence; zero = vehicle mean+3SD, 100% = vehicle-minus-blank window; activity increase over 3SD of controls, % at 10 µM;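 active = signal rise of at least 3 SD above the untreated control mean, in both duplicate wells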;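 note: counter screen of KCNQ2 potentiator hits so any rise reflects channel-independent effects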
KCNQ1 sel pot – tests whether KCNQ2 potentiators also act on human KCNQ1. shares compounds with KCNQ2 pot. CHO KCNQ1 stable, FluxOR thallium flux fluorescence; beyond 3SD, as % of vehicle-control signal. activation over 3SD threshold, % at 10 µM. hit rate 28% among 1,200. AID 2283;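 active = fluorescence ratio rise of at least 3 SD of vehicle wells above their mean, in both replicate wells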;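 note: 0% = vehicle mean plus 3 SD and 100% = vehicle minus unstimulated blank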
KCNQ2 pot confirm – rat KCNQ2 channel potentiator confirmation; shares compounds with KCNQ2 pot; CHO-KCNQ2 cells, FluxOR thallium flux fluorescence; potentiation, less the hit threshold, % at 10 µM; hit rate 68% among 1,200;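 active = fluorescence ratio rising 3 SD or more over the vehicle control mean in both replicates, plus primary screen hit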;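 note: peak minus minimum thallium fluorescence divided by baseline after K/Tl stimulus; 0% = vehicle mean plus 3 SD and 100% = vehicle minus unstimulated blank difference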
Kir21 spec – mouse Kir2.1 off-target activity of KCNQ2 potentiators. activity over 3SD threshold, % at 10 µM. HEK293 Kir2.1, FluxOR thallium flux fluorescence. AID 2345. hit rate 2% among 1,200. shares compounds with KCNQ2 pot;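 active = fluorescence ratio rise of at least 3 SD above the vehicle-control mean, seen in both replicates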;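 note: 0% = vehicle mean plus 3 SD and 100% = vehicle minus no-stimulus blank window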
KCNQ2 W236L MoA – KCNQ2 potentiators acting on retigabine-insensitive rat KCNQ2 W236L mutant; shares compounds with KCNQ2 pot; CHO KCNQ2-W236L, automated patch clamp current; current increase over 3SD of negative controls (%), stronger effect = higher value, % at 25 µM; hit rate 10% among 940; AID 2558;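 active = current increase at least 3 SD of the untreated controls above them in both duplicate recordings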
* hit, by the source's call; i = inactive; nt = no result shown; ! = not active in a repeat.

SMILES | KCNQ2 inh | KCNQ2 pot | Kir21 confirm | HEK293 ctr | others
Cc1ccccc1NC(=O)C(=O)NNC(=O)COc1ccc2ccccc2c1 | i | 6.97* | i | 248.5%* | CHO-K1 Tl ctr=-4.3;KCNQ1 sel pot=-15.1;KCNQ2 pot confirm=19.9*;Kir21 spec=-21.1;KCNQ2 W236L MoA=i
CCCCCCCCNc1nc(Cl)nc(NCc2ccco2)n1 | i | 0.34 | nt | nt
COc1cc(C)ccc1OCCCCNCc1ccccc1 | i | 0.05 | 58.5%* | i
Cc1ccc(S(=O)(=O)C2(S(=O)(=O)c3ccc(C)cc3)CC2)cc1 | i | 0.14 | nt | nt
COc1ccccc1C1CC(c2cccs2)=Nc2ccccc2S1 (centres undefined) | i | nt | nt | nt
COc1ccc(CCN2CC(C(=O)Nc3ccc4c(c3)OCO4)CC2=O)cc1OC (centres undefined) | i | 2.31 | nt | nt
O=C(N/N=C/c1ccccc1O)C1(O)c2ccccc2-c2ccccc21 | i | nt | nt | nt
CCn1c(=NC(=O)CSC(C)=O)sc2cc(F)ccc21 | i | 1.5 | nt | nt
COCCOC(=O)C1=C(C)NC(SCC(=O)NC(C)(C)C)=C(C#N)C1c1ccco1 (centres undefined) | i | 0.1 | nt | nt
CCCNC(=S)N1CCC(C(=O)c2ccc3c(c2)OCCO3)CC1 | i | 0.01 | nt | nt
c1ccc(CSc2nnc(-c3cccs3)n2Cc2ccco2)cc1 | -6.01* | -6.01 | 65.0%* | i
O=c1ccc(Cl)n[nH]1 | i | 1.59 | nt | nt
O=[N+]([O-])c1cc(Cl)cc(/C=N/NC(=S)Nc2ccc(S(=O)(=O)N3CCOCC3)cc2)c1O | i | 17.6* | i | i | CHO-K1 Tl ctr=3.6*;KCNQ1 sel pot=-5.7;KCNQ2 pot confirm=39.0*;Kir21 spec=-29.6;KCNQ2 W236L MoA=3.7%*
c1ccc(C[n+]2c(-c3ccccc3)csc2Nc2ccccc2)cc1 | i | nt | nt | nt
c1ccc(-c2nnnn2-c2ccccc2)cc1 | i | nt | nt | nt
CN(Cc1ccc(F)cc1)C(=O)C(Cc1ccccc1)NC(=O)c1ccccc1 (centres undefined) | i | nt | nt | nt
Cc1c(Cl)cccc1NC(=O)C(=O)NNC(=O)c1ccccc1F | i | 22.5* | i | 425.5%* | CHO-K1 Tl ctr=-6.1;KCNQ1 sel pot=-10.6;KCNQ2 pot confirm=73.1*;Kir21 spec=-7.0;KCNQ2 W236L MoA=i
O=C(O)c1ccccc1C(=O)Nc1ccccc1 | i | 0.79 | nt | nt
CC(C(=O)NCc1ccc(Cl)cc1)n1cccc1C(=O)c1ccccc1 (centres undefined) | i | 0.08 | nt | nt
CCc1ccc(-c2nn(-c3ccccc3)cc2C2SCC(=O)N2Cc2ccco2)cc1 (centres undefined) | i | nt | nt | nt
O=C(CSc1nnc(-c2c[nH]c3ccccc23)o1)N(Cc1ccccc1)c1ccc(F)cc1 | i | nt | nt | nt
Cc1ccc(C)n1-n1c(C)nc2sc3c(c2c1=O)CCCCC3 | i | nt | nt | nt
COc1c(C)cccc1C(=O)NCCCNC(=O)c1ccc(C)nc1 | i | nt | nt | nt
Oc1ccccc1Nc1nc(NCc2ccco2)c2ccccc2n1 | i | nt | nt | nt
CCOC(=O)c1c(NS(=O)(=O)c2ccc(Br)cc2)sc2c1CCC2 | i | 18.1* | i | 255.0%* | CHO-K1 Tl ctr=41.4*;KCNQ1 sel pot=86.6*;KCNQ2 pot confirm=58.9*;Kir21 spec=-26.1;KCNQ2 W236L MoA=i
SMILES | KCNQ2 inh | KCNQ2 pot | Kir21 confirm | HEK293 ctr | others
CCCCCCn1c(C)nc2c(c1=O)c1nc3ccccc3nc1n2/N=C/c1ccco1 | i | nt | nt | nt
Cc1ccc2cc(C(c3nnnn3C3CCCC3)N(Cc3ccccc3)Cc3ccco3)c(=O)[nH]c2c1 (centres undefined) | i | nt | nt | nt
CC(C)(C)c1ccc(-c2nc(-c3ccncc3)no2)cc1 | i | 7* | i | i | CHO-K1 Tl ctr=54.1*;KCNQ1 sel pot=-12.9;KCNQ2 pot confirm=45.5*;Kir21 spec=-35.8;KCNQ2 W236L MoA=i
O=C(O)CCC(=O)Nc1cccc(C(=O)c2ccccc2)c1 | i | 0.69 | nt | nt
O=C(NC1CCCCC1)c1ccc2snnc2c1 | i | 0.93 | nt | nt
Clc1ccc(CSC2=NCCCN2)cc1Cl | i | 2.7 | nt | nt
CCOc1ccc(S(=O)(=O)NCCC(=O)NCC(c2cccs2)N2CCOCC2)cc1 (centres undefined) | i | 1.56 | nt | nt
Cc1ccc(-c2cc(C(=O)N3CCCC(C(F)(F)F)C3)c3ccccc3n2)o1 (centres undefined) | i | nt | nt | nt
Cc1ccc(C)c(NNC(N)=S)c1 | i | nt | nt | nt
CC1=C(C(=O)OCC2CCCCC2)C(c2cccc(O)c2)NC(=O)N1 (centres undefined) | i | 17.1* | i | i | CHO-K1 Tl ctr=-11.0;KCNQ1 sel pot=-20.9;KCNQ2 pot confirm=58.1*;Kir21 spec=-45.2;KCNQ2 W236L MoA=34.4%*
Cc1ccc(C(=O)Nc2nc(C(C)(C)C)cs2)s1 | i | 6.64* | i | i | CHO-K1 Tl ctr=18.3*;KCNQ1 sel pot=-4.7;KCNQ2 pot confirm=-0.3;Kir21 spec=-17.8;KCNQ2 W236L MoA=i
CCOCCn1c(N2CCN(c3ccc(OC)cc3)CC2)nc2c1c(=O)n(C)c(=O)n2C | i | 0.78 | nt | nt
CCCCCCCCn1c2c(c(=N)c3ccccc31)CCC2 | -5.74* | -5.74 | 13.5%* | i
COc1ccc(Cl)c2sc(N(CCN(C)C)C(=O)CCS(=O)(=O)c3ccc(C)cc3)nc12 | i | nt | nt | nt
CC1CC(C)CN(C(=O)c2cc(-c3ccccn3)nc3ccccc23)C1 (centres undefined) | i | nt | nt | nt
O=C(CSc1ccccc1)Nc1ccccc1N1CCOCC1 | i | nt | i | i
CC1Cc2ccccc2N1C(=S)NC(=O)c1ccco1 (centres undefined) | i | 3.12 | nt | nt
Cc1ccc(C(=O)NC(C)c2ccc(C)c(C)c2)s1 (centres undefined) | i | 12* | i | i | CHO-K1 Tl ctr=-2.8;KCNQ1 sel pot=30.3*;KCNQ2 pot confirm=27.4*;Kir21 spec=-45.9;KCNQ2 W236L MoA=i
CCOC(=O)c1c(NS(=O)(=O)Cc2ccccc2)sc2c1CCCC2 | i | nt | i | 337.5%*
O=C(CCNS(=O)(=O)c1ccccc1F)N1CCN(C(c2ccccc2)c2ccccc2)CC1 | i | 16.5* | i | i | CHO-K1 Tl ctr=-11.7;KCNQ1 sel pot=-12.1;KCNQ2 pot confirm=44.4*;Kir21 spec=-31.8;KCNQ2 W236L MoA=i
CC(C)C1Cc2c(sc3[nH]c(=S)n(Cc4ccccc4)c(=O)c23)CO1 (centres undefined) | i | 7.33* | i | 396.5%* | CHO-K1 Tl ctr=18.7*;KCNQ1 sel pot=-9.4;KCNQ2 pot confirm=52.2*;Kir21 spec=-13.3;KCNQ2 W236L MoA=i
COc1cc(CNc2cccc(F)c2)cc(Br)c1O | i | 11.2* | i | i | CHO-K1 Tl ctr=2.4*;KCNQ1 sel pot=-8.2;KCNQ2 pot confirm=-5.5;Kir21 spec=-22.6
Cc1ccc(N=C(NO)c2cnccc2C(F)(F)F)c(C)c1 | i | 7.43* | i | i | CHO-K1 Tl ctr=-1.5;KCNQ1 sel pot=-13.8;KCNQ2 pot confirm=-26.5;Kir21 spec=-39.1
CCOC(=O)c1cc2c(=O)n3ccccc3nc2n(CCCOC)c1=NC(=O)C(C)(C)C | i | 1.1 | nt | nt
COc1cc(NS(=O)(=O)c2ccc(Nc3nc(-c4ccccc4)cs3)cc2)nc(OC)n1 | i | 1.82 | i | i
CCc1nnc(NC(=O)CSc2nnc(C(C)NC(=O)c3ccccc3F)n2C)s1 (centres undefined) | i | nt | nt | nt
